# Measurements as given in the supplement of paper PMC6555819.
# Key:
# Assay in all cases: PBM binding z-score (relative to random genomic background probes); higher = stronger binding; sequences stand for … in GC…GCGATTGACAGCGTAGAATGAAGG
# [1] = tested on: RARb homodimer (NR concentration 270 nM)
# In short: (§1)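 Ligand-free nuclear receptor dimers were applied to custom Agilent 4×180K protein-binding microarrays whose double-stranded probes carried direct-repeat seeds, single-nucleotide variants, half-site ablations and random human genomic background sequences in 34-nt variable regions. Incubation lasted 1 h. Binding z-scores were computed against the random background probes from regression-normalized fluorescence.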
# [2] = tested on: RARg:RXRa (NR concentration 270 nM, RXRa partner concentration 90 nM)
# In short: as §1
# [3] = tested on: RARg homodimer (NR concentration 270 nM)
# In short: as §1
# [4] = tested on: RXRa DBDmut IVT, anti-RXR (DBD mutation: RXRa K156A/R161A, NR concentration 90 nM)
# In short: as §1
# [5] = tested on: RXRa homodimer (NR concentration 180 nM)
# In short: as §1
# [6] = tested on: THRa:RXRa (NR concentration 90 nM, RXRa partner concentration 90 nM)
# In short: as §1
# [7] = tested on: THRa homodimer (NR concentration 90 nM)
# In short: as §1
# [8] = tested on: VDR homodimer (NR concentration 270 nM)
# In short: as §1
Sequence,PBM binding z-score [1],PBM binding z-score [2],PBM binding z-score [3],PBM binding z-score [4],PBM binding z-score [5],PBM binding z-score [6],PBM binding z-score [7],PBM binding z-score [8]
GCTTGTAGATCAAGGTTTAGAAAGACTAAGCTAA,-0.764,-0.251,-0.299,-0.0471,-0.469,-0.36,-0.736,-0.186
CCTATTAGTTGACCATAAGGGCAACAGAAGCTCG,1.77,1.46,1.16,0.685,0.825,1.76,1.15,0.832
TGAATGAGTTTATAAGATCAGGGAACGTTGCAAA,-0.48,0.181,0.344,3,0.0895,0.0488,-0.207,2.37
TAGCCTAGGTCGGATCGGGCCAGTATACGCTATA,0.206,0.17,0.282,-1.2,-0.0599,2.67,-0.787,-0.985
CCTTTTAGTTGACCATAAGGGCAACCGAAGCTCG,2.13,1.55,1.08,0.818,0.506,1.8,1.51,0.92
GCTCCTAGGTCAGGTTGGTCAGCTAACGGGTACG,3.18,2.91,3.46,0.888,1.47,2.27,1.22,0.591
CCTTACGGGTCACGGACAGGTTATAGCATTTGGA,3.42,6.84,5.39,1.99,6.76,3.59,0.532,1.16
AGAATGAGGTTATACCTAGATCAGGGAAGAAAGT,0.483,1.75,1.14,1.51,2.12,2.05,0.418,0.345
ATCGAAAGGTCGAAGGTGGGTATACCCACCCGAA,2.02,3.9,3.4,0.146,4.23,1.81,-0.334,0.567
AATACTGGGTCACTAGGCCAGAGTAGGTACGAAT,2.47,2.99,3.54,0.506,2.37,1.81,0.283,0.859
CGTCCAAGGTCAGAGACGTCAGTGAATGCCGAGT,3.39,4.24,4.6,2.62,3.33,3.24,1.49,1.24
ATCTCTAGGTAAAAGTTCAGTAAATCCCGAGGAT,2.41,1.83,1.94,0.937,1.61,1.38,0.269,2.01
ACTCGGAGGACAAAGGTCAGAGCTACGCCAGTGA,4.27,5.92,5.23,1.08,5.45,3.35,0.581,1.03
CCGACTGGGGCAAAAAGGTTACCATACCATCCGG,2.34,1.8,1.6,-0.333,1.7,1.21,0.0277,0.374
TCATATAGGTAATACAGGTGAAAATCGGCATCTA,0.328,0.729,0.82,1.8,1.72,0.836,0.391,0.435
TAGCCTAGGTCATTGGGCCCGTATAGTACGCATC,2.73,3.69,4.06,1.8,2.68,3.01,1.43,0.994
TCGAGTCGGTTACCAATGGGGCATTCAGCTTTCT,0.134,-0.35,-0.367,0.329,-0.284,-0.43,-0.423,-0.105
TCGAGTAGGTTAGTCGGCGCATTCAGCCAACATA,-0.408,-0.412,-0.662,-0.0124,-0.244,-0.542,-0.648,-0.26
TCTTGTAGATCCGCAGGTTAAGAAAGCTGGCCAA,-0.00283,-0.252,-0.631,0.638,0.152,0.0319,-0.513,-0.38

Sequence,PBM binding z-score [1],PBM binding z-score [2],PBM binding z-score [3],PBM binding z-score [4],PBM binding z-score [5],PBM binding z-score [6],PBM binding z-score [7],PBM binding z-score [8]
TTACCAAGGTGATCTGAGGTCGTTGATCCAACTC,1.63,0.881,0.757,0.903,1.37,4.77,2.67,2.96
TCGGGTAGGTTAGTCGGGGCATTCAGCCAACATA,1.24,0.503,0.704,0.58,0.0388,1.57,1.21,1.08
TATACAGGGACAAAGGCCAGAGTACGAATGTCGA,1.4,1.29,1.58,-0.217,0.385,0.949,-0.0231,0.738
ATCGAAAGGTCGACGGGGTGAGTATACACCGTTT,3.14,4.6,4.63,1.61,5.07,3.57,0.568,1.7
CACACTAGGTCACGAAAGGTCAAAGTCGAATGAC,5.91,7.95,8.87,2.87,8.16,5.26,3.18,3.49
ACTTACGGGTCAACGAGGTTAGAGCACGCGTATA,3.62,5.52,5.15,2.34,5.87,3.7,0.878,2.6
TAGCCTAGGTCATGGGCCAGAATACCACGCGAAC,2.86,4.27,4.29,0.064,3.81,2.89,1.07,-0.109
CGTCCAAGGCCATAGGAGGTCAGTGAAGACAGAT,3.61,2.74,3.57,0.911,1.74,3.89,1.18,1.42
TCTTGTAGATTAAAGGTTAAGAAAGCCGAAGCCT,1.05,1.04,0.588,0.892,1.99,1.09,-0.228,0.123
ACAGACAGGTGAGTGACGGTAACTCAGCTGGACG,-0.222,0.269,0.362,-0.203,0.416,-0.128,-0.727,-0.577
ATATGTAGGGTACATCCGGGTCATTCAGGCTATG,2.84,2.44,1.86,2.66,2.64,3.83,2.45,5.83
CCTTGCAGGCCAGGGTCACTCAAGCATTTCGCTT,2.93,3.21,2.83,0.484,3.43,2.76,1.07,1.18
TAGCCGAGGTCATGGGCCAGTATACCACGCGAAC,4.19,6.64,6.26,3.46,7.64,4.25,2.71,3.91
GGAACGAAGGCAAAGTTGATAGCATCTGTCGACG,-0.905,-0.275,-0.151,-0.157,-0.084,-0.716,-1.21,-1.02
AATACAGGGTCATCGTAGGCCAGAGTGCGCACAG,3.68,5.64,4.81,3.12,6.37,4.6,1.4,3.2
CAGCCTAGGTCAGGGCCAGTATGGGAGGAACGTT,2.38,3.22,3.76,-0.69,1.38,1.95,0.312,-0.378
CCTATTAGTTGACCATAAGGGCAACGGAAGCTCG,1.92,1.29,0.865,0.278,0.632,1.84,1.47,0.902
GATACAGGGTCGAGGCCAGAGTACGCGTATTGAT,1.31,1.98,1.9,0.497,2.13,1.67,0.075,0.897
CGAACTACGTCATTGACAGGACAGTGAATAGTAA,0.0564,0.288,0.139,0.0473,0.152,0.0548,-0.0847,-0.012

Sequence,PBM binding z-score [1],PBM binding z-score [2],PBM binding z-score [3],PBM binding z-score [4],PBM binding z-score [5],PBM binding z-score [6],PBM binding z-score [7],PBM binding z-score [8]
CGAACTAGGTCGTTGACAGGACAGTGAATAGTAA,0.711,1.6,1.2,1.18,0.488,1.33,0.0428,0.716
GCAGACAGGCGAAACGCAGGTAACTCAGGGTGGC,-0.842,-0.359,-0.272,-0.577,-0.167,0.338,-0.81,-0.974
AGAATGAGGTTACCCAAGATCAGGGAAACGCTTG,0.82,1.93,1.6,1.06,2.36,3.28,0.843,0.242
GGTACAGGGTCAAGGCCAGAGTACGCGTATTGAT,3.76,5.41,5.03,1.78,5.91,3.58,1.26,2.94
CGAACTAGGTCAAGGACAGAGAATCTCCGCACGC,2.93,3.95,4.67,1.52,2.61,2.74,1.79,0.0808
AGTCAAAGCTCATCTAGGTAACGTAAGATATGCT,-0.617,0.0208,0.207,-0.43,0.198,0.467,-0.333,-0.256
CCTACTGGGCGATCAGGTCATTGATATCAACGTT,2.23,1.35,1.37,0.269,1.02,2.74,2.18,1.53
CCGACTGTGGCAAAGGTTACCATACTCAGTACGA,2,2.04,1.17,0.804,2.6,1.4,0.0506,0.185
TTACCATGGTGAGCTGAGGTCGTTGATCCAACTC,0.61,0.0619,-0.479,-0.0297,0.594,2.81,1.14,1.7
GCTCGGAGGACAAGGTGAGAGCTTTGTCCGTAGA,0.56,0.159,0.805,-0.507,-0.256,1.5,0.465,-0.74
CGTCCAAGTTCAAGGTAACGTAACAGAAAGCAGC,2.23,2.83,3.21,4.37,2.15,2.6,1.66,3.39
CAACCAAGGTGAACAAGGTCGTTGATTACTATTC,2.25,1.9,1.64,1.49,2.07,3.44,2.06,2.59
GCGCCTGGGGCATCAGCAGGTTACCATAACTTAA,0.912,0.748,0.657,-0.312,0.179,0.955,-0.0466,-0.553
TCTGGGAGGACACGAAGGTCAGAGCTTTCCAGAG,3.49,3.51,4.11,0.416,2.01,2.9,1.18,1.35
CAGACTGGGGCAGAAAGGTTACCATACCATCCGG,2.4,2.09,1.85,-0.43,1.98,1.29,-0.421,0.0589
CCTAGCATGCCAATCTGGGTCACTCAAGGCTTGA,1.86,0.768,0.691,0.255,0.917,2.93,0.266,-0.104
AGTCAAAGTTCATGTAGGTAACGTAAGATATGCT,3.73,5.31,5.84,4.74,4.45,2.65,-0.0581,4.64
GCTTACGGGTCAAAGGTTATAGGATGAATAGAAT,3.6,6.89,4.67,2.7,9.57,3.78,0.0155,1.65
